# From PubChem BioAssay AID720504 (National Center for Advancing Translational Sciences (NCATS), 2013)
# In all, about 360,000 compounds went through this assay and about 10,000 (2.8%) were called active. Another 4% or so got no clear call; they are omitted. The list comes from a sample in which actives are over-represented; it also holds similar structures and randomly drawn compounds. A number with no mark means an inactive call. The call rests on the fitted dose curve; in most records, active means well fitted inhibition curve with a large enough effect; inconclusive means small, poorly fitted or top-dose-only effect; inactive means flat fitted curve, though single readings scatter.
# Biological target: Serine/threonine-protein kinase PLK1 (Homo sapiens) (UniProt P53350)
# Sequence (P53350 whole entry, looked up, the tested form may be a part): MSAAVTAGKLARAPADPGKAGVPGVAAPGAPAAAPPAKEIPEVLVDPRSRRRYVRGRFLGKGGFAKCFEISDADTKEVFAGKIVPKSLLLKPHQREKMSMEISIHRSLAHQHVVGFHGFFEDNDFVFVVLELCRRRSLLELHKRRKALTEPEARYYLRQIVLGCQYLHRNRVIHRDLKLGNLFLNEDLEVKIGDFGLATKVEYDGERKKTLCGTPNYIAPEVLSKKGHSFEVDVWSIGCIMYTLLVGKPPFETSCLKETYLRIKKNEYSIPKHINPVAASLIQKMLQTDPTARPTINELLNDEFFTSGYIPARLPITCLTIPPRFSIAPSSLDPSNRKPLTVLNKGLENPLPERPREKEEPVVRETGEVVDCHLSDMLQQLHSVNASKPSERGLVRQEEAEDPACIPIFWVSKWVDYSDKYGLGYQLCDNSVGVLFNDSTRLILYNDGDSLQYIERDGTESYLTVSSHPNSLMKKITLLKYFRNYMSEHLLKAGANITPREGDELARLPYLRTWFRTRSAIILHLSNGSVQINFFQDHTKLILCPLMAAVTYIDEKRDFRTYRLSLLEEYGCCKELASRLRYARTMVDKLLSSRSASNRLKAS
# Assay: qHTS for Inhibitors of PLK1-PDB (polo-like kinase 1 - polo-box domain): Primary Screen; further: nearly all actives have a fitted effect of over 65% in size; on max response, negative = inhibition: series mostly up to about 57 µM
# Conditions: Plk1 PBD binding of FITC phosphopeptide, fluorescence polarization
# Text: The polo-like kinase 1 (Plk1) is a member of a conserved subfamily of serine / threonine protein kinases that plays a pivotal roles in cell proliferation. It has a C-terminal non-catalytic region called the polo-box domain (PBD) that plays a crucial role in the subcellular localization of the Plk1. […] Furthermore, depletion of the overexpressed Plk1 by RNAi efficiently induces apoptotic cell death in cancer and reduces tumor growth in mouse xenograft models. Thus, targeting Plk1 is an appealing strategy for anti-cancer therapy. Therefore, this project aimed to screen the Molecular Libraries Small Molecule Repository (MLSMR) using a novel approach to find inhibitors that target the Plk1 PBD instead of the conventional N-terminal catalytic domain. This project employed a fluorescence polarization (FP) assay using a FITC-conjugated phospho-9-mer (p-9-mer) peptide and purified human Plk1 PBD protein. The identified small molecule inhibitors of Plk1 PBD can then further be developed into useful tools for biomedical and clinical research that complements or replaces current relevant disease therapy. NIH Chemical Genomics Center [NCGC] NIH Molecular Libraries Probe Centers Network [MLPCN] MLPCN Grant: MH100728 Assay Submitter (PI): Kyung Lee, NCI
# Four microliter of 25 nM FITC-p-9-mer + 60 nM Plk1 PBD in buffer solution (final concentrations 25 nM and 60 nM respectively) or 4 uL of 25 nM FITC-p-9-mer (final concentration 25 nM) in buffer will be dispensed into a 1,536 Greiner medium-binding black solid plate. Small molecules at final concentrations of 18 nM to 57 uM and positive control phospho-9-mer (sequence: Ac-PPLHSpTAI-NH2) at final concentrations 26 nM to 57 uM and phospho-13-mer (sequence: Ac-[…]pTAI-NH2) at final concentrations of 1 nM to 2.3 uM will be pin-transferred (23 nL) to the plate via a Kalypsys pin-tool robotics equipped with a 1,536-pin array. The reaction plate will be centrifuged for 1 min at 1000 rpm and incubated at room temperature for 10 min. The FITC fluorescence signals will be read using the PerkinElmer ViewLux plate reader at 480 / 20 nm excitation and 540 / 20 nm S and P polarization emission wavelengths. Reagent bottles will be kept submerged into 4 °C recirculating chiller bath and all liquid lines will be covered with aluminum foil to minimize degradation. Library plates will be screened starting from the lowest to the highest concentrations to minimize compound carryover. Vehicle only plates, with DMSO being pin-transferred instead of compound solutions, will be included regularly throughout the screen to record any systematic shifts in assay signal.
# On the % scale 0 is the no-effect control and ±100 the full control effect; potency means the concentration at half of the fitted maximal effect.
Compound,"max response, negative = inhibition",Potency
C=CCNC(=O)CCCC(=O)NCC=C,2.64%,
COC(=O)C1=C(N)Oc2cc(C)oc(=O)c2C1c1cccnc1 (stereo not drawn),-10.6%,
COc1cccc(CNC(=O)[C@@H]2CCCN2C(=O)[C@@H]2CCCN2C(=O)c2ccccc2)c1,-5.85%,
CCCCCCCCN1C(=O)[C@H](CC(=O)NCc2cccc3ccccc23)C[C@@]2(C(=O)OC)CCCCC=C12,-2.64%,
Cc1ccc(C)c(S(=O)(=O)N2CC(=O)Nc3ccccc32)c1,,23.8 µM (active)
CCOC(=O)c1cc2cc(OC)ccc2n1C1CCN(C)CC1,-4.75%,
N#Cc1c(-c2ccc(F)cc2)nc(-c2ccccc2)[nH]c1=O,-13.6%,
Cc1sc(NC(=O)C2=COCCO2)c(C#N)c1C,,11.9 µM (active)
COc1ccc(NC(=O)COC(=O)C2COc3ccccc3O2)cc1 (stereo not drawn),-3.22%,
O=C(Nc1ccc(F)cc1)C(CCc1ccccc1)N1CCN(CC(=O)N2CCCC2)CC1 (stereo not drawn),-3.84%,
COc1ccccc1Cc1c(-c2ccc(Cl)cc2)nc2ccc(Cl)cn12,-19.7%,
CCCOc1ccc(C2C(C(=O)c3ccc(C)o3)=C(O)C(=O)N2CCCn2ccnc2)cc1 (stereo not drawn),,23.8 µM (active)
C=CCc1ccccc1OCC(O)CN1CCN(CCO)CC1 (stereo not drawn),1.6%,
CCc1oc(-c2ccc(OC)cc2)c(C(=O)OCCCCCO)c1C(C)OCCO (stereo not drawn),-3.22%,
CCOc1ccc(-c2nc(C)sc2CC(=O)O)cc1,-0.634%,
COc1ccccc1CNC(=O)c1cc(-c2cc(Cl)ccc2C)n[nH]1,0.345%,
Nc1cccc(-c2cncc(N3CCN(Cc4ccccn4)CC3)n2)c1,-6.49%,
CCN(C(=O)COC(=O)Cc1c(F)cccc1Cl)c1c(N)n(Cc2ccccc2)c(=O)[nH]c1=O,4.8%,
Cc1cc2nc3c(=O)n(Cc4ccccc4)c(=O)[nH]c3nc2cc1N,,3.36 µM (active)
CC1(C(=O)Nc2cccc(Oc3ccccc3)c2)CCN1Cc1ccccc1Cl (stereo not drawn),-5.84%,
Cc1ccnc(SC2CC(=O)N(c3ccccc3)C2=O)n1 (stereo not drawn),-15.5%,
Cc1nc(-c2ccccc2)sc1C(=O)/C=C/N(C)C,,29.9 µM (active)
C[C@@H]1CN([C@H](C)CO)C(=O)c2cc(-c3ccc(F)cc3)cnc2O[C@H]1CN(C)C(=O)c1ccc(F)cc1,-26.3%,
N#CCCN(C(=S)Nc1ccc(Cl)c(Cl)c1)C1CCCCC1,-9.12%,
CCOc1ccc(C(=O)COC(=O)c2ccc(-n3cnnn3)cc2)cc1,2.47%,
CCOc1ccc(-n2c(N)c(C(=O)NCC3CCCO3)sc2=S)cc1 (stereo not drawn),,23.8 µM (active)
CCOC(=O)[C@]12CCC=C1N(Cc1cccc3ccccc13)C(=O)[C@H](CC(=O)NCc1cccc(C(F)(F)F)c1)C2,-6.42%,
CCc1nc2ccc(C(=O)Nc3cccc(OC)c3)cn2c1N(CCC(C)C)CCN(C)C,0.24%,
